Laboratory results taken from PubChem BioAssay (NCI).
Several values for one entry are separate records, joined by “and”; a condition that tells them apart may be missing. Identical values can stand only once. About 79,000 compounds went through this panel and 15% of them were active in at least one assay; those are over-represented in the sample as a whole. Values without a mark were called inactive. Activity calls are given as the source filed them. No stated cut-off is given here; in the data, active means growth inhibition above about 70%; inactive means the rest.

Key:
[1] = NCI Yeast Anticancer Drug Screen. Data for the rad50 strain (AID 155);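 further: 0% = growth of vehicle-only cultures of the same strain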; details: S. cerevisiae rad50 strain growth inhibition, stronger effect = higher value; at 50.0 µM unless noted
Outline: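 Genetically altered yeast (DNA repair pathway); compound treatment; growth inhibition vs vehicle ctrl.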

[2] = NCI Yeast Anticancer Drug Screen. Data for the mec2-1 strain (AID 157); details: S. cerevisiae mec2-1 strain, stronger effect = higher value; at 50.0 µM unless noted
Outline: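 Each compound was tested on mec2-1 yeast, a strain altered in DNA damage repair or cell cycle control. Growth inhibition is reported relative to vehicle.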

[3] = NCI Yeast Anticancer Drug Screen. Data for the sgs1 mgt1 strain (AID 161);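 further: 0% = growth of cultures given vehicle only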; details: S. cerevisiae sgs1 mgt1 strain, stronger effect = higher value; at 50.0 µM unless noted
Outline: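 Read-out: growth inhibition vs vehicle controls. Cells: mutant yeast strain deficient in DNA damage repair.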

[4] = NCI Yeast Anticancer Drug Screen. Data for the cln2 rad14 strain (AID 165);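 further: 0% = growth equal to vehicle treated cultures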; details: S. cerevisiae cln2 rad14 strain, stronger effect = higher value; at 50.0 µM unless noted
Outline: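 Test compounds were added to cln2 rad14 yeast cultures; inhibition of growth was then determined by comparison with vehicle treatment.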

[5] = NCI Yeast Anticancer Drug Screen. Data for the bub3 strain (AID 167); details: S. cerevisiae bub3 mutant strain, stronger effect = higher value; at 50.0 µM unless noted
Outline: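 Yeast carrying a defined mutation is treated with each compound, and growth is compared with that of vehicle-exposed cells to give inhibition.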

[6] = NCI Yeast Anticancer Drug Screen. Data for the mlh1 rad18 strain (AID 175); details: S. cerevisiae mlh1 rad18 strain growth inhibition, stronger effect = higher value; at 50.0 µM unless noted
Outline: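 Inhibition values reflect reduced growth of mutant yeast versus vehicle-treated controls following compound exposure; the mutations affect DNA damage repair.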

Row | SMILES | growth inhibition [1] | growth inhibition [2] | growth inhibition [3] | growth inhibition [4] | growth inhibition [5] | growth inhibition [6]
1 | CC(C)=C1C2C(C13C(=O)OC(C)(C)OC3=O)C2(C)C (stereo not given) | -10.5% | -16.9% | -11.6% | 7.9% | -21.6% | -9.2%
2 | COc1cc2ccc(Cc3nccc4cc(OC)c(OC)cc34)cc2cc1OC | 98.4% (active) | 98.5% (active) | 99% (active) | 91% (active) | 97% (active) | 98.2% (active)
3 | CC(C)(C)CNCCO | -2.45% | -23.4% | -2% | -7.5% | -7.55% | -6.3%
4 | CCN1CCC(O)C1 (stereo not given) | 18.6% | -0.1% | 19.2% | 14.2% | 26% | 30.9%
5 | Clc1cccc(C2ON=C(c3ccccc3)N2C23CC4CC(CC(C4)C2)C3)c1Cl (stereo not given) | 10.3% | -6.55% | 7.95% | -13.5% | -4% | -3.95%
6 | O=Cc1ccc(OC(=O)Nc2ccc([N+](=O)[O-])cc2)cc1 | 2.65% | 45% | 33.4% | -2.7% | 46.6% | 47.4%
7 | COC(=O)CC(C)N(c1ccc(Cl)c(Cl)c1)S(=O)(=O)c1ccc(C)cc1 (stereo not given) | 37.9% | -0.15% | 4.1% | -19.1% | -6.05% | 11.1%
8 | CC(C)(C)NCCS | -17.1% | -34.9% | -32.4% | 2.95% | -19.9% | -12.8%
9 | CCCCCCCCCC=O | -2.05% | 8% | -11.5% | 10.6% | 23.7% | 6.8%
10 | CCOC(=O)C(=CNc1ccc(OC)cc1[N+](=O)[O-])C(=O)OCC | 11.7% | 7.85% | 11.6% | 0.3% | 11.3% | 15.1%
11 | CCOC(OCC)c1ccc(OC)c(OC)c1 | 13.5% | -5.3% | 8.95% | -0.1% | 3.45% | 9.6%
12 | OCC1OC(n2cnc3c(/C=C(/O)c4ccccc4)ncnc32)C(O)C1O (stereo not given) | -32.6% | -27% | 0.35% | -13.5% | -27.1% | 5.35%
13 | C(CCC1CO1)CC1CO1 (stereo not given) | 3.25% | -21.1% | -31.6% | -27.2% | -5.45% | -22.8%
14 | Nc1ccccc1NC(=O)C(F)(F)C(F)(F)C(F)(F)C(=O)Nc1ccccc1N | 3.15% | -6.25% | -14.6% | -12.3% | 28.6% | -16.6%
15 | COC(=O)Nc1ccc(Cc2ccc(NC(=O)OC)cc2)cc1 | 26.1% | 7.35% | 27.5% | 15.7% | 33.5% | 29.6%
16 | ClC(Cl)CN(Cc1ccccc1)c1ncc[nH]1 | 22.5% | 6.25% | 28% | -59.2% | 8.05% | 17.6%
17 | CCN(CCO)C(=O)Nc1ccc(Cl)cc1 | -6.1% | -31.6% | 11.1% | 8.6% | 0.55% | -7.65%
18 | CC1([N+](=O)[O-])COC(Cc2ccccc2)OC1 (stereo not given) | -7.7% | -4% | -16.9% | -17.3% | -18% | -5%
19 | CCOC(=O)c1cnc2c(cnn2CC)c1NCC(C)C | -3.15% | 21.8% | 18.6% | 3.15% | 85.9% (active) | 3.35%
20 | COc1c(O)cc2c(c1O)C1OC(CO)C(O)C(O)C1OC2=O (stereo not given) | -4.3% | -15.4% | -3.85% | 19.1% | -20.8% | 0.5%

Row | SMILES | growth inhibition [1] | growth inhibition [2] | growth inhibition [3] | growth inhibition [4] | growth inhibition [5] | growth inhibition [6]
21 | O=c1[nH]nc(-c2ccccc2)nc1/C(=N\Nc1ccccc1)c1ccccc1 | 15.5% | -12.3% | 1.05% | 0.85% | 12.5% | 14.7%
22 | CC1(c2ccccc2)CC/C(=C/c2ccccc2)C1=O (stereo not given) | -5.4% | 10.1% | 25.9% | -43.5% | 33.3% | 18.3%
23 | CCCCCCCNC(=O)C(C)Br (stereo not given) | 17.6% | 26.6% | 16.6% | -41.9% | 19.7% | 22.1%
24 | Cn1ccnc1C(O)(c1nccn1C)c1nccn1C | -5.75% | -2.55% | 2.15% | 19.1% | -8.35% | 16.2%
25 | O=Nc1ccc2ccccc2c1N=Nc1ccccc1C(=O)O | 20.5% | 72.5% (active) | 45.6% | 14.3% | 53% | 35.8%
26 | COc1ccc(C(=O)C(CN(C)C)CN(C)C)c(OC)c1 | 30.6% | 30.8% | 57% | 32.9% | 30.8% | 64.2%
27 | O=C(C(=C(I)I)c1ccccc1)c1ccccc1 | 7.7% | -7.95% | 25.1% | -13.7% | 13.6% | -75.4%
28 | O=C(N/N=C(\c1nc2ccc(Cl)cc2[nH]c1=O)C(O)c1ccccc1Cl)c1ccncc1 (stereo not given) | 16.6% | 20% | 8.7% | 18.7% | 30.9% | 37%
29 | Cc1ccc(NCC(=O)N2CC(=O)Nc3ccccc32)c(C)c1 | -26.2% | -39.1% | -43.8% | -3.4% | -27.7% | -31.3%
30 | CC(C)=C1C2CCC1C(CO)C2CO (stereo not given) | 4.95% | -8.45% | -13.5% | -102% | -2.4% | -15.7%
31 | CCOC(=O)C(CCc1ccccc1[N+](=O)[O-])(CCc1ccccc1[N+](=O)[O-])C(=O)OCC | 12.3% | -0.7% | 6.35% | -9% | 10.7% | 37.7%
32 | Cc1ccc(OC(=O)Oc2ccc(C)cc2)cc1 | 18.8% | 1.9% | 4.35% | -6.9% | 7.05% | 18%
33 | O=C1NC(N/N=C\C(O)C(O)C(O)CO)=N/C1=C/c1ccccc1 (stereo not given) | 16.4% and 33.9% | 18.7% and 29.6% | 3.75% and 32.5% | 16.8% and 16.1% | 12.2% and 32.3% | -9.35% and -5.7%
34 | CC1CCCN(CCC(=O)c2ccc(O)cc2)C1 (stereo not given) | 38.2% | 22.5% | 26.3% | 21.2% | 7.35% | 32.4%
35 | C=CCCC(=O)CC(=O)OCc1ccccc1 | -7.2% | -31% | -1.15% | 8.05% | -37% | 16.1%
36 | NC(=S)c1cccc(OCCc2ccccc2)c1 | 97.7% (active) | 99.4% (active) | 99% (active) | 96.3% (active) | 99.2% (active) | 98.7% (active)
37 | O=S(=O)(c1ccccn1)c1nc2ccccc2s1 | -1.75% | 7.1% | -0.45% | 17.1% | -2.8% | 0.45%
38 | Cc1cc(C)c(-c2c(C)cc(C)c(C(=O)c3ccc([N+](=O)[O-])cc3)c2C)c(C)c1C(=O)c1ccc([N+](=O)[O-])cc1 | 25.7% | 2.85% | 11.8% | 9.25% | 3.2% | 8.85%
39 | Cc1cc2nncn2c2ccccc12 | 9.15% | -3.55% | -2.9% | -12.3% | 1.2% | 11.2%
40 | CCOc1cc2c(cc1C(C)c1ccc(OC)c(C)c1)OCO2 (stereo not given) | 11.1% | 5.6% | -2.3% | 74% (active) | 26.2% | 5.7%
